Several values for one entry are separate records, joined by “and”; a condition that tells them apart may be missing. Equal values may be shown once. Compounds without any hit were thinned out: in the full panel of roughly 83,000, 20% have a hit.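 Cell lines were cultured in 96-well plates, exposed to a single compound concentration, and assessed for percent growth 48 hours later.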 More than one record can exist for a structure, and the calls need not agree. Activity calls are given as the source filed them. The calls were made as follows: active = growth percent below 10; inactive = the rest.
What was measured:
Assay in all cases: NCI-60 one-dose screen, 48 h (100 = growth as untreated, 0 = no growth, -100 = all killed)
Conditions in all cases: 10 µM unless noted
[1] = test system: HL-60(TB) leukemia
[2] = test system: SN12C renal
[3] = test system: UO-31 renal
[4] = test system: ACHN renal
[5] = test system: CAKI-1 renal
[6] = test system: A498 renal
[7] = test system: CCRF-CEM leukemia
[8] = test system: MOLT-4 leukemia
[9] = test system: SR leukemia
[10] = test system: RPMI-8226 leukemia
[11] = test system: OVCAR-8 ovarian
[12] = test system: OVCAR-5 ovarian
[13] = test system: OVCAR-4 ovarian
[14] = test system: SK-OV-3 ovarian
[15] = test system: IGROV1 ovarian
[16] = test system: OVCAR-3 ovarian
[17] = test system: HS 578T breast
[18] = test system: SK-MEL-2 melanoma
[19] = test system: TK-10 renal
[20] = test system: EKVX NSCLC

Measured: growth

CC1CCNC(C)C1 (stereo not given)
inactive: [1] 113%

ClCc1ccc(Cl)c(Cl)c1
inactive: [2] 97.9% | [3] 91.2% | [4] 96.8% | [5] 109% | [6] 95.5% | [1] 105% | [7] 96.3% | [8] 105% | [9] 101% | [10] 109% | [11] 104% | [12] 98.7% | [13] 106% | [14] 106% | [15] 94.7% | [16] 114% | [17] 103%

Cc1cc(N)ccc1N
inactive: [18] 104% | [2] 95.7% | [3] 88.7% | [19] 126% | [4] 97% | [5] 97.9% | [6] 79.2% | [7] 69.3% | [9] 110% | [10] 77% | [11] 96.1% | [12] 96% | [14] 99.9% | [15] 108% | [16] 102% | [17] 104%

O=C1CCCCC1CN1CCCCC1 (stereo not given)
inactive: [20] 104% | [2] 99.9% | [3] 88.7% | [19] 90.4% | [4] 102% | [5] 102% | [6] 96.6% | [1] 93.4% | [7] 98.7% | [8] 116% | [9] 123% | [10] 108% | [11] 110% | [12] 97.1% | [13] 119% | [14] 97.9% | [15] 93.9% | [16] 100% | [17] 107%

O=NN(c1ccccc1)c1ccccc1
inactive: [18] 105% | [2] 98.1% | [3] 96% | [19] 103% | [4] 118% | [5] 102% | [6] 101% | [7] 98.9% | [8] 114% | [9] 99.5% | [10] 107% | [11] 102% | [12] 107% | [13] 110% | [14] 105% | [16] 102% | [17] 107%

O=C1C=CC(=O)N1CO
active: [1] -11.7%

CCOP(=O)(OCC)C(=O)N(CC)CC
inactive: [18] 103% | [2] 103% | [3] 104% | [4] 105% | [5] 103% | [6] 95.4% | [1] 91.8% | [7] 89.1% | [9] 91.2% | [10] 89.2% | [11] 96.1% | [12] 111% | [13] 96.5% | [14] 104% | [15] 112% | [16] 109% | [17] 101%

OC[C@@H](O)[C@@H](O)CO
inactive: [1] 92.4%

CCCCOC(N)=O
inactive: [18] 113% | [2] 103% | [3] 89.1% | [4] 111% | [5] 103% | [6] 125% | [7] 102% | [8] 96.8% | [9] 96.1% | [10] 114% | [11] 98% | [12] 110% | [13] 106% | [14] 100% | [15] 113% | [16] 109% | [17] 110%

O=[N+]([O-])c1ccc(CI)cc1
inactive: [2] 60% | [3] 91.9% | [19] 112% | [4] 65.5% | [5] 54.5% | [6] 95.7% | [7] 21.5% | [8] 14.7% | [9] 34.4% | [10] 53.2% | [11] 84.4% | [12] 96.8% | [13] 102% | [14] 116% | [15] 115% | [17] 111%

CCCCCCCCCCCCCCCCCCn1cc[n+](C)c1
4.33% (active) and 19% (inactive): [9]
inactive: [7] 34% and 67.8% | [10] 93.8% and 75.6%
active: [18] -61.3% and -51.7% | [2] -52.5% and -68.4% | [3] -61.4% and -66.1% | [19] -70.2% and -72.4% | [4] -12.4% and -43.5% | [5] -67.3% and -78.6% | [6] -50.9% and -44.9% | [11] -20.2% and -37.4% | [12] -61.5% and -59.7% | [14] 4.83% and -9.16% | [15] -43.9% and -43.1% | [16] -48.7% and -56.3% | [17] -26.1% and -37%

CC(Oc1ccc(-c2ccccc2)cc1)C(=O)O (stereo not given)
inactive: [18] 107% | [2] 104% | [3] 91.8% | [4] 104% | [5] 99.2% | [6] 77.7% | [1] 97.3% | [7] 98.4% | [8] 104% | [9] 106% | [10] 101% | [11] 103% | [12] 108% | [13] 101% | [14] 105% | [15] 103% | [16] 111% | [17] 110%

COc1ccc(N)cc1N
inactive: [20] 107% | [2] 101% | [3] 70.8% | [19] 148% | [4] 101% | [5] 101% | [6] 122% | [7] 111% | [10] 90.1% | [12] 98.5% | [13] 97.6% | [14] 100% | [16] 120% | [17] 108%
